Assay results taken from PubChem BioAssay (Tox21).
A number with no mark means an inactive call. The source made the active and inactive calls. Calls come from the whole dose curve; as a rule, active = well fitted curve in the direction sought with a large enough effect in the repeat runs; inconclusive = weak or mixed curves; inactive = flat fitted curve, though single readings scatter.
% is set by controls: 0 for no effect and ±100 for the full control effect.

Assay: qHTS assay to test for compound auto fluorescence at 460 nm (blue) in HepG2 cells (AID 720687)
Conditions: autofluorescence 405/460 nm, 1 h; series mostly up to 46 µM; fluorescence, % of fluorescent control: at the top concentration
Description: U.S. Tox21 Program National Center for Advancing Translational Sciences [NCATS] NIH Chemical Genomics Center [NCGC] U.S. Environmental Protection Agency [EPA] National Institutes of Environmental Health Sciences [NIEHS] National Toxicology Program [NTP] U.S. Food and Drug Administration [FDA] Tox21 Assay Overview: Compound auto fluorescence often interferes with screening of the compound library against various biological targets and signaling pathways. Some of these compounds may have fluorophoric properties. Such properties may interfere with the assay outputs resulting in false positives and/or negatives. To decrease such complications and ensure the compound activities are relevant in terms of biological response, the Tox21 10K compound library was screened for auto fluorescence. From the fluorophores used as reporter signals in our screening assays, the auto fluorescence equivalencies of compounds against three fluorophores have been evaluated: Triamterene, Fluorescein and Rose Bengal sodium for blue, green and red fluorescence, respectively. The fluorescence intensities were measured using Excitation/Emission wavelengths at 405/460nm, 485/535nm and 540/590nm for blue, green and red labels, respectively. This assay includes the blue fluorescence data.
Tox21 Assay Protocol Summary: 2,000 HepG2 cells in 5 uL of culture medium (MEM containing 10% FBS) per well were dispensed into black wall/clear bottom 1536-well plates using a Multidrop Combi Dispenser (ThermoFisher Scientific, Waltham, MA). The assay plates were incubated overnight at 37 C to allow cell attachment to the well bottom, followed by the transfer of 23 nL compound or DMSO vehicle by a pintool work station (Kalypsys , San Diego, CA). After the assay plates were incubated for 1 hr at 37 C and 5% CO2, fluorescence intensities in the assay plates were measured by an Envision (PerkinElmer, Shelton, CT) plate reader using three labels for measuring blue, green and red fluorescence at […] 460, 535 and 590 nm respectively.
With `CCC1C(C)=NN=C(c2ccc(OC)c(OC)c2)c2cc(OC)c(OC)cc21` (stereo not given) the “fluorescence, % of fluorescent control” value was -0.135%.
For `CCCC(C)(COC(N)=O)COC(=O)NC1CC1` (stereo not given), the “fluorescence, % of fluorescent control” value was -0.0388%.
With `CCC1(CC)C(=O)NC(=O)N(C)C1=O` the “fluorescence, % of fluorescent control” value was 0.0281%.
In the case of `S=C(S)N1CCNCC1`, the “fluorescence, % of fluorescent control” value is reported as 0.086%.
In the case of `C[C@]12CCC(=O)C[C@@H]1CC[C@@H]1[C@@H]2CC[C@@]2(C)[C@H]1CC[C@]2(C)O`, the “fluorescence, % of fluorescent control” value is reported as -0.0175%.
For `O=P(O)(O)C(Cl)(Cl)P(=O)(O)O`, the “fluorescence, % of fluorescent control” value was -0.0212%.
With `C=CC[C@]1(O)CC[C@H]2[C@@H]3CCC4=CCCC[C@@H]4[C@H]3CC[C@@]21C` the “fluorescence, % of fluorescent control” value was 0.03%.
In the case of `CCN1C[C@]2(COC)[C@H](O)C[C@H](OC)[C@@]34[C@@H]5C[C@@]6(O)[C@H](OC(=O)c7ccccc7)[C@@H]5[C@@](OC(C)=O)([C@@H]([C@H](OC)[C@H]23)[C@@H]14)[C@@H](O)[C@@H]6OC`, the “fluorescence, % of fluorescent control” value is reported as 0.201%.
In the case of `CC(C)[C@H]1C(=O)N2CCC[C@H]2[C@]2(O)O[C@](NC(=O)[C@@H]3C[C@@H]4c5cccc6[nH]cc(c56)C[C@H]4N(C)C3)(C(C)C)C(=O)N12`, the “fluorescence, % of fluorescent control” value is reported as 1.3%.
In the case of `C[C@]12CC[C@H]3[C@@H](CCC4=C(O)C(=O)CC[C@@H]43)[C@@H]1CC[C@@H]2OC(=O)CCC1CCCC1`, the “fluorescence, % of fluorescent control” value is reported as 0.13%.
With `CN[C@H]1C[C@@H](N)[C@H](O)[C@@H](O[C@@H]2O[C@H](CO)[C@H](O)[C@@H]3OC4(O[C@H]23)O[C@H](C(N)CO)[C@H](O)[C@H](O)[C@H]4O)[C@@H]1O` (stereo not given in full) the Potency was “inactive”.
In the case of `CCN(CC)CCO[C@H]1CC[C@@]2(C)C(=CC[C@@H]3[C@@H]2CC[C@]2(C)C(=O)CC[C@@H]32)C1`, the “fluorescence, % of fluorescent control” value is reported as -0.0692%.
For `O=C1CN(O)C(c2ccccc2)=c2cc(Cl)ccc2=N1`, the “fluorescence, % of fluorescent control” value was -0.0289%.
In the case of `C[C@@H](N)C(=O)c1ccccc1`, the “fluorescence, % of fluorescent control” value is reported as 0.0518% [at 95.7 µM].
For `CN1CC[C@@]23CCCC[C@@H]2[C@@H]1Cc1ccc(O)cc13`, the “fluorescence, % of fluorescent control” value was -0.255%.
For `OC[C@@H](O)[C@H]1O[C@@H]2O[C@@H](C(Cl)(Cl)Cl)O[C@@H]2[C@H]1O`, the “fluorescence, % of fluorescent control” value was -0.0788%.
For `CCCCc1ccc(C(=O)O)nc1`, the “fluorescence, % of fluorescent control” value was 0.181%.
In the case of `O=C1CN=C(c2ccccc2)c2cc(Cl)ccc2N1`, the “fluorescence, % of fluorescent control” value is reported as -0.0069%.
In the case of `O.O.O.O=C([O-])C(O)C(O)C(=O)[O-].O=C([O-])C(O)C(O)C(=O)[O-].[K+].[K+].[Sb].[Sb]` (stereo not given), the “fluorescence, % of fluorescent control” value is reported as 0.0239%.
For `C[C@H]1[C@H]2Cc3ccc(O)cc3[C@]1(C)CCN2CCc1ccccc1`, the “fluorescence, % of fluorescent control” value was -0.0024% [at 91.3 µM].
With `C/C=C(\CC)C(=O)NC(N)=O` the “fluorescence, % of fluorescent control” value was 0.0018%.
With `CC(C)(O)[C@@H]1[C@H]2OC(=O)[C@@H]1[C@]1(O)C[C@H]3O[C@]34C(=O)O[C@H]2[C@]14C` the Potency was “inactive”.
With `[S]=[Sb](=[S])[S][Sb](=[S])=[S]` the “fluorescence, % of fluorescent control” value was -0.25%.
In the case of `C[C@]12CCC(=O)C=C1C=C[C@@H]1[C@@H]2CC[C@@]2(C)[C@H]1CC[C@@]2(O)CCC(=O)O`, the “fluorescence, % of fluorescent control” value is reported as -0.0236% [at 18.6 µM].
With `CCC(C)(S(=O)(=O)CC)S(=O)(=O)CC` the “fluorescence, % of fluorescent control” value was -0.142%.
With `Cc1nnc2n1-c1sc(Br)cc1C(c1ccccc1Cl)=NC2` the “fluorescence, % of fluorescent control” value was -0.0202%.
With `CO[C@H]1[C@@H](O)C[C@H](O[C@H]2[C@@H](O)C[C@H](O[C@H]3[C@@H](O)C[C@H](O[C@H]4CC[C@@]5(C)[C@H](CC[C@@H]6[C@@H]5C[C@@H](O)[C@]5(C)[C@@H](C7=CC(=O)OC7)CC[C@]65O)C4)O[C@@H]3C)O[C@@H]2C)O[C@@H]1C` the “fluorescence, % of fluorescent control” value was 0.0883%.
With `NCC[C@H](O)C(=O)N[C@@H]1C[C@H](N)[C@@H](O[C@H]2O[C@H](CN)[C@@H](O)[C@H](O)[C@H]2N)[C@H](O[C@@H]2O[C@H](CO)[C@@H](O)[C@H]2O)[C@H]1O` the “fluorescence, % of fluorescent control” value was -0.0455% [at 18.6 µM].
With `CNc1ccc(C(=O)CC(O)CCC(C)C2OC(=O)CC(O)CC(=O)CC(O)CC(O)CC(O)CC(O)CC3(O)CC(O)C(C(=O)OC)C(CC(O[C@@H]4O[C@H](C)[C@@H](O)[C@H](N)[C@@H]4O)/C=C/C=C/C=C/C=C/C=C/C=C/C=C/C2C)O3)cc1` (stereo not given in full) the “fluorescence, % of fluorescent control” value was 0.0844%.
In the case of `NC1=NC(=O)N2CC12` (stereo not given), the “fluorescence, % of fluorescent control” value is reported as 0.0232%.
With `CCC(=O)O[C@]1(c2ccccc2)CCN(C)C[C@H]1C` the “fluorescence, % of fluorescent control” value was -0.0196%.
For `CC(=O)O[C@H]1C[C@H](O[C@H]2[C@@H](O)C[C@H](O[C@H]3[C@@H](O)C[C@H](O[C@H]4CC[C@@]5(C)[C@H](CC[C@@H]6[C@@H]5C[C@@H](O)[C@]5(C)[C@@H](C7=CC(=O)OC7)CC[C@]65O)C4)O[C@@H]3C)O[C@@H]2C)O[C@H](C)[C@H]1O[C@@H]1O[C@H](CO)[C@@H](O)[C@H](O)[C@H]1O`, the “fluorescence, % of fluorescent control” value was 0.131%.
In the case of `N#CC(C#N)=Cc1cc(O)c(O)c(O)c1`, the “fluorescence, % of fluorescent control” value is reported as -0.0816%.
In the case of `CNC(C)CC1CCCCC1` (stereo not given), the “fluorescence, % of fluorescent control” value is reported as 0.0743%.
In the case of `C[C@]12C[C@H]3S[C@H]3C[C@@H]1CC[C@@H]1[C@@H]2CC[C@]2(C)[C@@H](O)CC[C@@H]12`, the “fluorescence, % of fluorescent control” value is reported as -0.0131% [at 18.6 µM].
For `Cc1cccc(C(C)c2cnc[nH]2)c1C` (stereo not given), the “fluorescence, % of fluorescent control” value was -0.0109%.
In the case of `CC(=O)O[C@H]1CC[C@H]2[C@@H]3CCC4=CC(=O)CCC4=C3C=C[C@]12C`, the “fluorescence, % of fluorescent control” value is reported as 3.19%.
In the case of `CN(C)CCCCCCN(C)C` (tested in a mixture with another compound), the “fluorescence, % of fluorescent control” value is reported as 0.0211%.
With `C1CN(P2(N3CC3)=NP(N3CC3)(N3CC3)=NP(N3CC3)(N3CC3)=N2)CCO1` (stereo not given) the “fluorescence, % of fluorescent control” value was -0.0051%.
For `O=c1[nH]cc(N(CCCl)CCCl)c(=O)[nH]1`, the “fluorescence, % of fluorescent control” value was 0.251%.
